Growth data for seven molecules are collected here from PubChem BioAssay (NCI).

Holding throughout (assay): NCI-60 one-dose screen, 48 h (100 = growth as untreated, 0 = no growth, -100 = all killed)
Holding throughout (conditions): 10 µM unless noted

The test system of assay [1] is DU-145 prostate.
Assay [2] concerns K-562 leukemia.
The subject of assay [3] is MALME-3M melanoma.
For assay [4], the system named is MDA-MB-231 breast.
Assay [5] relates to RXF 393 renal.
Assay [6] has as its system SF-268 CNS.
For assay [7], the system named is SF-295 CNS.
Assay [8] deals with SF-539 CNS.
Assay [9] deals with UACC-257 melanoma.
Assay [10] relates to M14 melanoma.
Assay [11] deals with HCT-15 colon.
Assay [12] deals with HT29 colon.
For assay [13], the system named is SNB-75 CNS.
Assay [14] deals with SNB-19 CNS.
Assay [15] concerns U251 CNS.
For assay [16], the system named is PC-3 prostate.
In assay [17] the test system is SK-MEL-5 melanoma.
In assay [18] the test system is UACC-62 melanoma.
Assay [19] deals with LOX IMVI melanoma.
Assay [20] relates to SK-MEL-28 melanoma.

The panel holds about 83,000 compounds, 20% with a hit somewhere; the sample as a whole holds those more often.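 Single-concentration screen, 48 h exposure, 96-well plates. Endpoint: percent growth. Below 10 = active.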 Values without a mark were called inactive. The source made the active and inactive calls.

In the case of `CCc1nc2c(=O)[nH]cnc2o1`, the growth was 112% in assay [1]; 104% in assay [2]; 83.1% in [3]; 117% in assay [4]; 102% in assay [5]; 103% in [6]. Also, the growth in assay [7] was 110%; in assay [8], 94.8%; in assay [9] it was 107%; in assay [10] it was 103%; in assay [11], 110%; in [12], 108%. Besides, the growth is 82.5% in [13]; 112% in assay [14]; 99% in assay [15]; 99.4% in [16]; 103% in assay [17]; 108% in [18]. The figures for the growth in assay [19] and in [20] were 94.2% and 106%, respectively.

For the molecule `CC(=O)[C@@H]1CCC=C2CC[C@]3(C)[C@@H](CC[C@@H]4[C@@]5(C)CCCNC(C)(C)[C@@H]5CC[C@]43C)[C@H]21`, the growth was -36.8% (active) in [1]; -44.6% (active) in [2]; -56.1% (active) in [3]; -76.5% (active) in [4]; -91.9% (active) in assay [5]; 12.3% in assay [6]. The growth in assay [7] was -84.7% (active); in assay [8] it was 9.45% (active); in [9] it was -67.4% (active); in [10] it was -82.1% (active); in assay [11], -89% (active); in [12], -83.7% (active). Further, the growth in assay [13] is 23.5%; in assay [14], -77.2% (active); in [15], -98.8% (active); in assay [16], -21.4% (active); in [17] it was 64.2%; in assay [18], -79% (active). Besides, the growth is -99.5% (active) in assay [19] and -42.3% (active) in assay [20].

Turning to `CCOC(=O)c1ccc2[nH]c(O)c(C(=Nc3ccc(N(C)C(=O)CN4CCN(C)CC4)cc3)c3ccccc3)c2c1`, the growth in [1] was -9.05% (active); in [2] it was -20.8% (active); in assay [3] it was -88.9% (active); in [4], -72.3% (active); in [5], -97.7% (active); in assay [6] it was 7.68% (active). Also, the growth in assay [7] was -6.29% (active); in assay [8], -91.1% (active); in assay [9], -55.4% (active); in assay [10] it was -78.5% (active); in [11] it was -23.6% (active); in [12], -33.8% (active). Besides, the growth was -99.2% (active) in [13]; 2.34% (active) in assay [14]; -86.4% (active) in assay [15]; 4.9% (active) in assay [16]; -94% (active) in assay [17]; 17% in assay [18]. In addition, the growth in [19] was -93.2% (active); in [20], -11.9% (active).

For `C=CCn1c(SCC(=O)Nc2ccc(C(=O)/C=C/c3cc4cc(OC)ccc4nc3Cl)cc2)nnc1-c1ccc(Br)cc1`, the growth in assay [1] is 86.1%; in assay [2] it was 46.3%; in assay [3] it was 92.5%; in assay [4], 80.5%; in [5], 83.2%; in assay [6] it was 76%. In addition, the growth in assay [7] was 92.1%; in assay [8], 89.5%; in assay [9], 79.8%; in assay [10], 90.1%; in assay [11] it was 84.2%; in assay [12] it was 73.8%. In addition, the growth in assay [13] was 74.8%; in assay [14], 78.4%; in assay [15] it was 82.5%; in assay [16] it was 68.2%; in assay [17], 82.9%; in assay [18], 72.9%. Further, the values for the growth in assay [19] and in assay [20] were 82.6% and 99.9%, respectively.

As to `O=C(NNC(=O)c1ccc(-n2cc(-c3ccccc3)nn2)cc1)Nc1ccccc1`, the growth is 106% in [1]; 105% in assay [2]; 113% in [3]; 108% in assay [4]; 103% in [5]; 90.2% in [6]. Also, the growth in assay [7] was 101%; in assay [8] it was 96%; in assay [9], 103%; in [10], 97.6%; in assay [11], 103%; in assay [12] it was 118%. The growth in assay [13] is 97.2%; in assay [14], 90.1%; in assay [15], 96.5%; in assay [16], 99.8%; in assay [17], 100%; in assay [18], 97.9%. Further, the growth in assay [19] is 97.1%; in [20], 109%.

As to `COc1cc(/C=C/C(=O)c2cccc(Nc3nc(Nc4ccccc4)nc(Nc4ccccc4)n3)c2)cc(OC)c1OC`, the growth was 60.9% in assay [1]; 24.1% in assay [2]; 69% in [3]; 56% in assay [4]; -32.4% (active) in assay [5]; 73.4% in [6]. The growth is 72.9% in assay [7]; 78.7% in [8]; 106% in assay [9]; 78.5% in assay [10]; 49.6% in [11]; 48.8% in assay [12]. The growth in assay [13] is 52.8%; in assay [14] it was 93.9%; in assay [15], 29.8%; in assay [16], 24.7%; in [17], 51%; in [18] it was 64%. The growth was 45.3% in [19] and 68.9% in assay [20].

As to `CCOC(=O)c1c2c(n3ccc(C)cc13)C(=O)c1ccccc1C2=O`, the growth in assay [1] was 102%; in assay [2], 75.7%; in [3] it was 103%; in assay [4], 90.2%; in [5] it was 95.6%; in assay [6] it was 96.3%. The growth in assay [7] is 98.5%; in assay [8], 102%; in assay [9], 78.2%; in assay [10], 84.6%; in [11], 85.2%; in [12], 87.8%. The growth is 100% in assay [13]; 98.4% in assay [14]; 92.8% in assay [15]; 78% in [16]; 82.1% in assay [17]; 92.6% in assay [18]. Further, the values for the growth in [19] and in assay [20] were 94% and 111%, respectively.
